Laboratory results published in PubChem BioAssay AID1626 (SRMLSC, 2009).
In all, about 220,000 compounds went through this assay and about 2,000 (0.91%) were called active. Roughly 2% stayed inconclusive and do not appear here. Cut-off read from the data, not from the text of the source: inconclusive = inhibition above about 80% without an active follow-up result; inactive = below that; test concentration not stated here. Only a sample is shown. Entries with a potency or affinity are not part of this list.

assay: M. tuberculosis H37Rv growth inhibitors, H37Rv strain (AID 1626); conditions: hits give high values, concentration not given here;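 note: bacteria incubated seven days before Alamar blue readout; 0% = bacteria only wells and 100% = bacteria with antibiotic wells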

Row | SMILES | inhibition
1 | COc1cccc(/C=N/NC(=O)CN(CCc2ccccc2)S(=O)(=O)c2ccc(NC(C)=O)cc2)c1 | 0.86% (inactive)
2 | COc1ccc(/C=N/NC(=O)c2cccnc2)cc1CN1CCc2cc(OC)c(OC)cc2C1C (centres undefined) | 1.27% (inactive)
3 | Cc1cc(C)n2nc(C(=O)OCC(=O)c3cc(C)n(CC4CCCO4)c3C)nc2n1 (centres undefined) | -11.1% (inactive)
4 | CC(=O)c1ccc(NC(=O)N2C3CCC2CC(O)(c2cccnc2)C3)cc1 (centres undefined) | -0.55% (inactive)
5 | CCOC(=O)c1ccc(-c2ccc(/C=N/NC(=O)CN(c3ccccc3Cl)S(C)(=O)=O)o2)cc1 | 6.39% (inactive)
6 | NNC(=O)c1cnn(-c2ccccc2)c1-n1cccc1 | -3.69% (inactive)
7 | Cc1ccc(NC(=O)C(=O)NCc2ccc(/C=C(/C#N)C(=O)NCc3cccnc3)o2)cc1C | 0.05% (inactive)
8 | CCOC(=O)N1CCN(C(=O)CSCC(=O)N=c2sc3ccccc3n2C)CC1 | -1.11% (inactive)
9 | CCOC(=O)c1ccc(NC(=O)Nc2ccc(Cl)cn2)cc1 | -5.47% (inactive)
10 | CCOC(=O)c1ccc(NC(=O)c2cc(F)c(F)cc2Cl)cc1 | 2.44% (inactive)
11 | CC1CCC/C(=C\Nc2ccc(C(=O)O)cc2)C1=O (centres undefined) | -6.3% (inactive)
12 | CCOC(=O)Cc1nc2ccccc2[nH]1 | -10.4% (inactive)
13 | CCOC(=O)c1ccc(NCc2nc3ccccc3n2C)cc1 | 51.7% (inactive)
14 | CCCOC(=O)c1ccc(NC(=O)CC(C)(C)C)cc1 | -1.14% (inactive)
15 | CCOC(=O)c1ccc(NC(=O)COC)cc1 | 79.3% (inactive)
16 | CC1CCC/C(=C\Nc2ccc(O)cc2)C1=O (centres undefined) | -13% (inactive)
17 | Cc1ccc(Nc2nc(C(=O)N3CCC(C(=O)N4CCN(C)CC4)CC3)cs2)cc1 | -9.19% (inactive)
18 | O=C(NCC1CCCO1)c1sc2cc(Cl)ccc2c1Cl (centres undefined) | 10.4% (inactive)
19 | CCN1CCN(C(=O)c2nn(-c3ccc(C)cc3)c(=O)c3c2c2ccccc2n3C)CC1 | 1.02% (inactive)
20 | CC(=O)c1c(C)[nH]c(C(=O)CSc2nnc(-c3ccccc3)n2Cc2ccc3c(c2)OCO3)c1C | 0.21% (inactive)
21 | CN1CCC(N2CCN(c3cccc(C(F)(F)F)c3)CC2)CC1 | -9.94% (inactive)
22 | S=c1[nH]nc(Cc2ccccc2)n1-c1ccc(Cl)cc1 | -10.8% (inactive)

Row | SMILES | inhibition
23 | NNc1nc2ccc(Cl)cc2s1 | 52.6% (inactive)
24 | Cn1c(=O)c2c(nc(N/N=C/c3cccs3)n2Cc2ccccc2)n(C)c1=O | 3.67% (inactive)
25 | CCOC(=O)c1ccc(NC(=O)CCC(=O)OC)cc1 | 72.2% (inactive)
26 | CCCOC(=O)c1ccc(NC(=O)C(CC)CC)cc1 | 0.89% (inactive)
27 | CCOC(=O)c1ccc(NC(=O)COc2ccccc2CNC2CCCC2)cc1 | 11.1% (inactive)
28 | CCOC(=O)c1ccc(NC(=O)CNC(=O)C2CCCCC2)cc1 | -1.48% (inactive)
29 | CCOC(=O)c1ccc(NC(=O)COc2ccccc2CNCCO)cc1 | 91.9% (inactive)
30 | CCOC(=O)c1ccc(NC(=O)C2CCN(S(=O)(=O)CC)CC2)cc1 | 51.8% (inactive)
31 | O=c1[nH]c(Nc2ccc(F)cc2)cc2ccccc12 | 3.27% (inactive)
32 | O=c1[nH]c(Nc2ccccc2)cc2ccccc12 | -8.22% (inactive)
33 | COc1ccccc1NC(=O)CCC(=O)N/N=C(/C)c1ccc(C)cc1 | 0.52% (inactive)
34 | O=C(N/N=C/c1ccccn1)C(=O)N1CCCCCC1 | -1.83% (inactive)
35 | O=C(CSc1ncccn1)N1CCCc2ccccc21 | -8.67% (inactive)
36 | CCCCN(C(=O)c1c(C)[nH]c(C(=O)OCC)c1C)c1ccccc1 | -3.19% (inactive)
37 | COc1ccc(-n2c(=O)c3ccccc3n(CC(=O)c3ccccc3)c2=O)cc1OC | -3.99% (inactive)
38 | C/C(=N\NC(=O)C1CC1(C)c1ccccc1)c1ccco1 (centres undefined) | 5.62% (inactive)
39 | Cn1ncc(C#N)c1NC(=O)c1nn2cccnc2c1Cl | 6.92% (inactive)
40 | Cc1ccc(C(=O)OCC(=O)NCC(F)(F)F)cc1C | 9.6% (inactive)
41 | O=C(CC1C(=O)NCCN1CC1CCCCC1)NCCc1ccc(F)cc1 (centres undefined) | -4.2% (inactive)
42 | COC(=O)Cc1ccc(NC(=O)c2ccc(C(C)(C)C)cc2)cc1 | 6.95% (inactive)
43 | CCOC(=O)c1ccc(NC(=O)CN2C(=O)CCC2=O)cc1 | -7.66% (inactive)
44 | CCOC(=O)c1ccc(NS(C)(=O)=O)cc1 | -0.25% (inactive)

Row | SMILES | inhibition
45 | CCOC(=O)Cc1ccc(NC(=O)c2ccccc2Br)cc1 | 7.37% (inactive)
46 | CC(=O)c1cccc(NC(=O)Cc2coc3cc4c(cc23)CCC4)c1 | 6.34% (inactive)
47 | CCOC(=O)c1ccc(NC(=O)CN2C(=O)CNC2=O)cc1 | -6.17% (inactive)
48 | CCOC(=O)c1ccc(NC(=O)CNC(=O)C23CC4CC(CC(C4)C2)C3)cc1 | -2.81% (inactive)
49 | Cc1ccc(C)c(NC(=O)Cc2coc3cc4c(cc23)CCC4)c1 | 9.72% (inactive)
50 | O=S(=O)(Cc1ccccc1)Cc1cnc(Cl)s1 | 4.1% (inactive)
51 | CCCOCCc1nnc(N)s1 | 1.89% (inactive)
52 | Cc1cccc(OCCSc2cc(C)nc(N)n2)c1 | 6.69% (inactive)
53 | COc1ccc(/C=C/C(=O)c2ccncc2)c2ccccc12 | 76% (inactive)
54 | Cc1[nH]c2ccccc2c1/C=C/C(=O)c1ccncc1 | 6.67% (inactive)
55 | O=C(/C=C/c1ccc2c(c1)OCO2)Nc1cccnc1 | 8.75% (inactive)
56 | CCCCN(CCNP(=O)(OCC)OCC)CP(=O)(OCC)OCC | -3.59% (inactive)
57 | Nc1nc2ccc(O)cc2s1 | -4.72% (inactive)
58 | COc1ccc2nc(N)sc2c1 | 42% (inactive)
59 | O=C(O)CSC1=NC(=Nc2cccc(Cl)c2)C2(CCCCC2)N1c1ccccc1 | 5.37% (inactive)
60 | O=C(NC1CC1)C1=C[C@@H](c2ccccc2)C[C@@H](OCc2ccc(CO)cc2)O1 | -10.6% (inactive)
61 | COc1ccccc1N1CCN(c2nc3ccccn3c(=O)c2C=O)CC1 | -13.2% (inactive)
62 | N#Cc1nc(-c2cccs2)oc1NCc1ccccc1 | 6.94% (inactive)
63 | C=CCNc1oc(-c2cccs2)nc1C#N | -10.7% (inactive)
64 | CCOC(=O)C1(Cc2ccccc2)CCN(Cc2ccc(COC)o2)CC1 | 8.15% (inactive)
